Data taken from PubChem BioAssay AID504467 (National Center for Advancing Translational Sciences (NCATS), 2011).
Out of some 330,000 compounds screened, about 7,700 (2.3%) were called active. A call without a number means that no potency is given here. Not shown: some 26% with an inconclusive outcome. Calls come from the whole dose curve; as a rule, active = well fitted inhibition curve with a large enough effect; inconclusive = small, poorly fitted or top-dose-only effect, or effect the other way; inactive = flat fitted curve, though single readings scatter. Only a selection was taken, and actives are over-represented in it overall.

Assay: qHTS screen for small molecules that inhibit ELG1-dependent DNA repair in human embryonic kidney (HEK293T) cells expressing luciferase-tagged ELG1; note: nearly all actives have a fitted effect of over 55% in size
Conditions: HEK293T ELG1-luciferase reporter, luminescence, 16 h, DNA damage induced by 5-fluorouridine; series mostly up to 46.1 µM
Summary of the method: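 Overnight (16 hr) co-exposure of 2,000 cells/well to 5-fluorouridine and compound at 37 °C preceded detection. Luciferase was quantified via ONE-Glo luminescence; loss of signal denotes inhibition.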
Potency is the fitted concentration of half-maximal effect.

Compound | Potency
CCOC(=O)N1CCN(CC(=O)Nc2ccc(F)cc2)CC1 | inactive
N#C/C(=C(/O)COc1cccc2ccccc12)c1nc2ccccc2[nH]1 | inactive
CC1CCCCC12NC(=O)N(CC(=O)OCc1c(F)cccc1Cl)C2=O (stereo unspecified) | inactive
COc1ccccc1C(=O)N1CC2(C)CC1CC(C)(C)C2 (stereo unspecified) | inactive
CN(C)S(=O)(=O)c1ccc(C(=O)NCC(C)(C)N2CCOCC2)cc1 | inactive
COc1cc(C(=O)NCCOC(=O)c2cccc(N(C)C)c2)cc(OC)c1OC | 11.6 µM (active)
C/C=C/C(=O)Nc1ccc(N2CCN(c3ccc(C(F)(F)F)cn3)CC2)nc1 | inactive
Clc1cccc(-c2nc3nc4ccccc4nc3n2Cc2ccco2)c1 | inactive
Cc1cc2oc(=O)cc(CN3CCN(S(=O)(=O)c4cccs4)CC3)c2cc1C(C)C | 2.31 µM (active)
COc1ccc(OC)c(CNC(=O)C2CCCN(c3nc4ccccc4o3)C2)c1 (stereo unspecified) | inactive
Cc1cc(C)cc(NC(=O)C2CCCN(S(=O)(=O)c3ccc4[nH]c(=O)ccc4c3)C2)c1 (stereo unspecified) | inactive
CC(=O)N1CCCc2cc(S(=O)(=O)CCC(=O)N3CCN(c4ccccc4)CC3)ccc21 | inactive
O=C(Nc1nc2ccc([N+](=O)[O-])cc2s1)c1ccc(S(=O)(=O)N2CCCc3ccccc32)cc1 | 2.31 µM (active)
CCOC(=O)C1=CN(Cc2ccc(Br)cc2)S(=O)(=O)N(C)C1C (stereo unspecified) | inactive
CCc1ccccc1OCC(=O)Nc1ccc(C)c(S(=O)(=O)N2CCCCCC2)c1 | 20.6 µM (active)
CC(C)c1ccc2oc(=O)cc(CN3CCN(Cc4ccccc4)CC3)c2c1 | inactive
O=C(c1cn(-c2ccccc2)nc1-c1cc2ccccc2oc1=O)N1CCOCC1 | 7.3 µM (active)
COc1ccc2[nH]c3nc(SCC(=O)NC4CC4)nnc3c2c1 | inactive
Cc1ccc(S(=O)(=O)Nc2nc(CN3CCOCC3)nc3sc(C)c(C)c23)cc1 | inactive
O=C(CN1C(=O)NC2(CCCCCC2)C1=O)Nc1ccc([N+](=O)[O-])cc1 | inactive
O=C(Nc1cc(-c2nc3ncccc3o2)ccc1Cl)c1ccco1 | inactive
O=C(CN1CCN(c2ccccn2)CC1)Nc1ccc(Br)cc1 | inactive
COc1cc(OC)cc(-c2c(-c3ccc(F)cc3)c3cc(-c4ccc5cc[nH]c5c4)ccc3n2C)c1 | inactive
COc1ccc(C(=O)NC2CCN(C(=S)NCCc3ccccc3)CC2)cc1 | inactive

Compound | Potency
COc1ccc(C(C(=O)NC2CCCC2)N(CCCO)C(=O)Cn2nnc(-c3ccc(C)o3)n2)cc1 (stereo unspecified) | inactive
COc1ccc(C2=NS(=O)(=O)N(C)C(C(=O)NC(C)c3ccccc3)=C2)cc1 (stereo unspecified) | inactive
Brc1ccc2c(c1)[C@H]1OCC[C@H]1[C@@H](c1cccs1)N2 | 20.6 µM (active)
O=c1ccc2c(-c3ccccc3S(=O)(=O)O)c3ccc(O)c(O)c3oc-2c1O | 35.5 µM (active)
CC(C)CN(C(=O)COC(=O)c1ccc(Cl)c(N)c1)c1c(N)n(Cc2ccccc2)c(=O)[nH]c1=O | inactive
COc1ccc(C(=O)NC2CC2)cc1OC1CCN(C/C=C/c2ccccc2)CC1 | inactive
Cc1ccc(-c2c[n+](CC(=O)Nc3ccccc3)c3n2CCC3)cc1 | inactive
O=C(c1ccc(Cl)nc1)N1CCN(S(=O)(=O)c2ccc3c(c2)OCCO3)CC1 | inactive
Cc1nn(-c2ccccc2)c2c1c(C)c(CCC(=O)NCC1CCCO1)c(=O)n2C (stereo unspecified) | inactive
CCCC(CNC(=O)COC(=O)C1=NNC(=O)CC1)c1ccc(Cl)cc1Cl (stereo unspecified) | inactive
CN(CC1CCCO1)S(=O)(=O)c1ccc(C(=O)Nc2ccc([N+](=O)[O-])cc2)cc1 (stereo unspecified) | 1.83 µM (active)
CC(C)CNC(=O)C1CCCN(S(=O)(=O)c2ccc(-n3cnnn3)cc2)C1 (stereo unspecified) | inactive
O=C(C1CCC(=O)N(C2CC2)C1)N1CCN(c2ccc(Cl)cc2)CC1 (stereo unspecified) | inactive
Cc1ccc(S(=O)(=O)N2CCN(C(=O)COC(=O)CNC(=O)c3ccc(C(C)(C)C)cc3)CC2)c(C)c1 | inactive
COc1ccc(S(=O)(=O)N2CCOCC2)cc1NC(=O)CSc1nnc(NC2CC2)s1 | inactive
Cc1ccc(Cl)c(OCC(=O)N(C)CC(=O)Nc2ccc(N3CCOCC3)cc2)c1 | inactive
COc1ccc(Cl)cc1NC(=O)CN(C)CC(=O)Nc1ccc2c(c1)OCO2 | inactive
COc1ccccc1C(=O)N(Cc1ccc(C)o1)C1CCS(=O)(=O)C1 (stereo unspecified) | inactive
COc1ccc(CCNC(=O)C2CCCN(Cc3nc(-c4cccc(Cl)c4)oc3C)C2)cc1OC (stereo unspecified) | 10 µM (active)
CC(C)n1ncc2c(C(=O)NCc3ccccc3CN(C)C)cc(C3CC3)nc21 | inactive
COc1ccc(C)cc1NC(=O)CSc1cccc[n+]1[O-] | inactive
CCc1cccc(C)c1NS(=O)(=O)c1cc(Br)cnc1N | inactive
c1csc(CN2CCN(Cc3cccs3)C2c2cccs2)c1 | inactive
COc1ccc(OCC(=O)Nc2ccc(NC(=O)c3ccco3)c(C)c2)cc1 | inactive

Compound | Potency
O=C(CN1C(=O)CCC1=O)Nc1ccc(S(=O)(=O)N2CCOCC2)cc1 | inactive
N#Cc1c(NC(=O)CSc2nc3ccccc3c(=O)n2Cc2ccco2)sc2c1CCCC2 | inactive
COC(=O)c1cc2nc(-c3ccccc3)cc(C(F)(F)F)n2n1 | inactive
CCOC(=O)c1c(-c2ccc(C)cc2)csc1/N=C(\C)C1=C(O)c2ccccc2C1=O | 7.3 µM (active)
Fc1ccccc1/C=C1\CCCC2=C1Nc1ncnn1C2c1ccccc1F (stereo unspecified) | 18.4 µM (active)
CN(CC(=O)Nc1ccc(F)cc1)CC(=O)N1CCCCC1 | inactive
COc1cc(CN2CCN(Cc3ccc(C)cc3)CC2)c([N+](=O)[O-])cc1OC | 20.6 µM (active)
COc1ccc(Nc2ncnc3sc(-c4ccccc4)cc23)c(OC)c1 | inactive
CCOC(=O)c1ccc(Nc2cc(C)nc3nc(C)nn23)cc1 | inactive
CCCN(CCC)c1nc2c(C)cccn2c(=O)c1/C=C1/SC(=S)N(Cc2ccco2)C1=O | inactive
N#Cc1cc([N+](=O)[O-])ccc1NC(=O)COC(=O)c1cnccn1 | inactive
COc1ccccc1N1CC(C(=O)Nc2nnc(SCC(=O)NCC3CCCO3)s2)CC1=O (stereo unspecified) | inactive
C[C@H](CO)N1C[C@H](C)[C@@H](CN(C)S(=O)(=O)c2ccc(F)cc2)Oc2c(NC(=O)Nc3ccccc3)cccc2C1=O | inactive
O=C(CN1CCN(c2ccccn2)CC1)N1CCc2ccccc21 | inactive
COc1ccc(CCN(C)C(=O)C2CCCN(Cc3ccc(OC)c(OC)c3)C2)cc1OC (stereo unspecified) | inactive
Cc1nn(CC(=O)Nc2nc3ccccc3s2)c(C)c1[N+](=O)[O-] | inactive
O=C1COc2ccc(C(=O)COC(=O)c3cccnc3Cl)cc2N1 | inactive
Cc1ccc(C)c(S(=O)(=O)N2CCN(c3ncnc4sccc34)CC2)c1 | 1.83 µM (active)
CCOC(=O)C1CCN(S(=O)(=O)c2c(C)noc2C)CC1 | inactive
O=C(OCC(=O)N1CCN(c2ccccc2)CC1)c1ccc([N+](=O)[O-])s1 | inactive
O=C(O)C1CCCN(S(=O)(=O)c2cccc3cccnc23)C1 (stereo unspecified) | inactive
CC(=O)N1c2ccc(S(=O)(=O)N3CCCC(C(=O)Nc4ccc(C)cc4C)C3)cc2CC1C (stereo unspecified) | inactive
COc1ccc(Cn2c(=S)[nH]c3cc(C(=O)NCCCN4CCOCC4)ccc3c2=O)cc1 | inactive
CCC(=O)N1CCCc2ccccc21 | inactive

Compound | Potency
CCN(C(=O)COC(=O)/C=C/c1nc2ccccc2s1)C1CCS(=O)(=O)C1 (stereo unspecified) | 9.2 µM (active)
Cc1nnc(SCC(=O)N/N=C/c2cn(-c3ccccc3)nc2-c2ccc(F)cc2)n1-c1ccccc1 | inactive
CCC1Nc2ncnc(N3CCN(c4ccccc4)CC3)c2N(Cc2ccc(Cl)cc2)C1=O (stereo unspecified) | inactive
Cn1c(CC(=O)NNC(=O)c2ccccc2F)nc2ccccc21 | inactive
O=C(CN1C(=O)c2cccc3cccc(c23)C1=O)N1CCCCC1 | inactive
COc1cccc(C(=O)Nc2nnc(S(=O)(=O)N3CCCCC3)s2)c1 | inactive
CC(C)(C)NS(=O)(=O)NC(=O)C1=C(N2CCCC2)COC1=O | inactive
CN(C)/N=C/c1cc(Cl)cc([N+](=O)[O-])c1O | inactive
CC1C(=O)N(Cc2ccccc2)c2ccccc2N1C(=O)c1ccccc1 (stereo unspecified) | 25.9 µM (active)
COc1ccc(-c2c(-c3cc(OC)cc(OC)c3)n(C)c3ccc(-c4ccn[nH]4)cc23)cc1 | 6.51 µM (active)
CCOc1ccc(NC(=O)CN(C)C(=O)COc2cccc(CC)c2)cc1OCC | inactive
CCOc1ccccc1NC(=O)CCc1nnc2ccc(NCc3ccco3)nn12 | inactive
CC(C)=CCCC(C)CN1CCC(n2nccc2NC(=O)c2ccccc2)CC1 (stereo unspecified) | inactive
O=C(CN(c1ccc2c(c1)OCCO2)S(=O)(=O)c1ccccc1)Nc1ccc2c(c1)OCO2 | 9.2 µM (active)
COC(=O)c1ccc(CN2C(=O)NC(c3ccccc3)(c3ccccc3)C2=O)o1 | inactive
COc1ccc(CCNC(=O)COC(=O)c2cc(=O)c3ccccc3o2)cc1 | inactive
COc1ccc2c(CC(=O)NNC(=O)c3ccccc3F)coc2c1 | inactive
CN(C)c1ccnc2sc3c(=O)n(Cc4ccccc4)cnc3c12 | 4.61 µM (active)
Cc1nn(-c2ccccc2)c(C)c1/C=N/NC(=O)CSc1nc2ccccc2c(=O)n1-c1ccccc1 | 16.4 µM (active)
O=C(Nc1ccc(F)cc1)C1CCCN(S(=O)(=O)c2ccc(-n3cnnn3)cc2)C1 (stereo unspecified) | inactive
O=C1C=C(c2ccnc3cc(Cl)ccc23)C[C@@H](c2ccc3c(c2)OCO3)C1 | inactive
O=C(N[C@@H]1C/C=C\C[C@@H](CC(=O)N(CCO)Cc2ccccc2)C(=O)N[C@H](Cc2ccccc2)COC1=O)OCC1c2ccccc2-c2ccccc21 | inactive
CCCCc1ccc(NS(=O)(=O)c2cccc(C(=O)N3CCCN(C)CC3)c2)cc1 | inactive
COc1ccc2[nH]c3c(c2c1)CCN1C(=O)C(CC(=O)NCCc2ccccn2)C[C@H](C(=O)N2CCOCC2)[C@@]31C (stereo partly specified) | inactive
